# ADAM17 inh: inhibits human ADAM17 | inhibition, % at 6.95 µM | P78536 | recombinant ADAM17, EDANS/DABCYL FRET peptide cleavage | actives 0.83% (n = 370,000);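 active = inhibition above the mean of compounds lying between control limits plus 3 SD, set per campaign, cut at about 8.5% in these data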
# FAS TE block: FAS thioesterase (human) inhibition; recombinant FAS-TE, OMFH fluorogenic substrate, fluorescence endpoint; inhibition, % at 15 µM; actives 0.67% (n = 360,000);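 active = compounds whose normalised, plate-corrected inhibition of enzyme fluorescence in the single-dose primary screen is 50% or more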
# GC-B act: GC-B (human) receptor activation; HEK293-GC-B cells, CNP EC30, cGMP TR-FRET; 0% at EC30 CNP, 100% saturating CNP; activation, % at 10 µM; actives 0.11% (n = 370,000); AID 1920062;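 active = activation at 10 µM reaching about 35% in either raw or pattern-adjusted values, limit read from the data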
# GC-A act: GC-A (human) enzyme activation | activation, % at 10 µM | HEK293 GC-A cells, cGMP TR-FRET, EC30 ANP; 0% at EC30 ANP, 100% saturating ANP | actives 0.14% (n = 370,000); in the data active = activation above about 40%
# Target sequence (P16066 whole entry, looked up): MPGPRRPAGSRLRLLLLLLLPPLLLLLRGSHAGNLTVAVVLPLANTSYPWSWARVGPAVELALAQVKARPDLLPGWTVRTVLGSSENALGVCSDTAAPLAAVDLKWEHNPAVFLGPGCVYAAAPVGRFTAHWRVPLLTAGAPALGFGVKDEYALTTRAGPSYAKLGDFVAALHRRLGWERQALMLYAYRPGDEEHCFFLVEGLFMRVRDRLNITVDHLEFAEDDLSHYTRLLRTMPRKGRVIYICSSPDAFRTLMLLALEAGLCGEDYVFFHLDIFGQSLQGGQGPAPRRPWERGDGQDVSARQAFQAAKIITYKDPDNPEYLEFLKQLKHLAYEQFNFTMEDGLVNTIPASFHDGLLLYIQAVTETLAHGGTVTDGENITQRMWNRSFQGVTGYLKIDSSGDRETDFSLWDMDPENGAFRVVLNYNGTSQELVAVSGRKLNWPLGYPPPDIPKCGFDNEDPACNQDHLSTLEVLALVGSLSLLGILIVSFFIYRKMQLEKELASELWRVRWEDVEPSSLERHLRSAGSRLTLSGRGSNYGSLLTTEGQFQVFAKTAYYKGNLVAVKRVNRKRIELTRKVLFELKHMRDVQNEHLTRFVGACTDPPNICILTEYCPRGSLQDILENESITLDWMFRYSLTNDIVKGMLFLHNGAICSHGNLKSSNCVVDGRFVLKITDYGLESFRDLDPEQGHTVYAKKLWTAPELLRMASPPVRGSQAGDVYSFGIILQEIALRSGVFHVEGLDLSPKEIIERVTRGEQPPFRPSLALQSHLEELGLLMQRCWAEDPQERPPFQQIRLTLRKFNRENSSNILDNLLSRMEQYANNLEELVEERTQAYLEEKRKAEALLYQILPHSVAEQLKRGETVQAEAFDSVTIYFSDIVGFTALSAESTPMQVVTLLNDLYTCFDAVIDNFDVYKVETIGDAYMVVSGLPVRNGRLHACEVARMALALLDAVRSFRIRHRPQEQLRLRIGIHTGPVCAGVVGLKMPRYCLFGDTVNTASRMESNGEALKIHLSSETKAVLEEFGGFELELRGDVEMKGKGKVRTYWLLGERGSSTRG
# ADAM10 inh: inhibitors of human ADAM10 | inhibition, % at 7 µM | recombinant ADAM10, EDANS/DABCYL FRET peptide cleavage, 3 h | actives 0.62% (n = 370,000) | O14672;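 active = inhibition above a per-campaign cutoff equal to the mean of compounds falling between control-based bounds plus 3 SD, cut at about 20% in these data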
# ADAM10 confirm: human ADAM10 inhibition, confirmation. shares compounds with ADAM10 inh. ADAM10 QFRET peptide cleavage, EDANS fluorescence. inhibition, % at 6.95 µM. actives 1% (n = 2,100);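 active = inhibition above about 20% chosen separately for each screening run, limit read from the data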
# ADAM17 ctr: ADAM17 inhibition, counter-screen for ADAM10 exosite hits; shares compounds with ADAM10 inh; ADAM17 QFRET peptide cleavage, EDANS fluorescence; inhibition, % at 6.95 µM; actives 0.5% (n = 2,100); AID 743214;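 active = mean triplicate inhibition above the solvent-only control wells' mean plus 3 SD, cut at about 12% in these data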
# ADAM10 counter: counter-screen for ADAM17 exosite inhibitors: inhibitors of human ADAM10. inhibition, % at 6.95 µM. actives 47% (n = 2,900). AID 743256. shares compounds with ADAM17 inh. recombinant ADAM10, EDANS/DABCYL FRET peptide cleavage, 3 h;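 active = mean inhibition over the triplicate runs exceeds the activity threshold set in the earlier primary screen, cut at about 20% in these data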
# ADAM17 confirm: confirmation of inhibitors of human ADAM17. shares compounds with ADAM17 inh. recombinant ADAM17, EDANS/DABCYL QFRET peptide cleavage. inhibition, % at 6.95 µM. actives 65% (n = 2,900);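 active = mean inhibition across replicates above the hit cutoff set in the primary screen, cut at about 8.5% in these data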
# A number is an active result; n = inactive; x = no result given. Rows were chosen to be rich in hits. Some 2% of all compounds tested hit in one or more screens of this group.
SMILES,ADAM17 inh,FAS TE block,GC-B act,GC-A act,ADAM10 inh,ADAM10 confirm,ADAM17 ctr,ADAM10 counter,ADAM17 confirm
CCN(CC)C(=O)CC[C@H]1CC[C@]2(CCCN(C3CCCCC3)C2)O1,n,x,n,n,n,x,x,x,x
Cc1cccc(COc2ccccc2C(=O)N(C)CC(=O)Nc2cccc(F)c2)c1,11.3,n,n,n,23.4,n,n,n,12.7
CN(C)S(=O)(=O)c1ccc(N2CCCC2)c(C(=O)Nc2nc3ccccc3s2)c1,n,n,n,n,n,x,x,x,x
Cc1ccccc1CNC(=O)CN1CCCc2ccccc21,n,x,n,n,n,x,x,x,x
C=CC[C@@H](CC(=O)N(CCO)Cc1ccccc1)C(=O)N[C@@H](COC(=O)[C@@H](CC=C)CC(=O)OC(C)(C)C)Cc1c[nH]c2ccccc12,21.9,n,n,n,45.3,n,n,40.6,21.0
Cc1ccc(OC(C)C(=O)Nc2ccc(C)c(S(=O)(=O)Nc3ccc(C)cc3C)c2)cc1 (centres undefined),12,n,n,n,24,n,n,28,15
COC(=O)C[C@@H]1CC[C@@H]2[C@@H](COc3ccc(NC(=O)Nc4cccc(Cl)c4)cc3C(=O)N2C)O1,n,x,n,n,n,x,x,x,x
CCCc1ccc(-c2cc(NC(=O)CSc3n[nH]c(N)n3)n(-c3ccccc3)n2)cc1,9.8,n,n,n,29,n,n,29,12
COC(=O)/C(C#N)=C/c1c(N2CCN(Cc3ccc4c(c3)OCO4)CC2)nc2c(C)cccn2c1=O,n,n,n,n,n,x,x,x,x
COC(=O)CN1C(c2cccc(Cl)c2)=Nc2ccc(Cl)cc2C1c1ccccc1 (centres undefined),16,n,n,n,21,n,n,n,8.8
COC[C@@H]1CCCN1c1cccc2c1S(=O)(=O)N1CC[C@H](C1)O2,n,x,n,n,n,x,x,x,x
CCOc1cc(-c2nc(-c3ccccc3)c(-c3cc([N+](=O)[O-])ccc3C)[nH]2)ccc1O,12,n,n,n,31,n,n,21,12
Cc1cccc(C2=NN(c3ccccc3)[C@@H](C(=O)N3CCOC3=O)[C@@H]2c2ccc(F)cc2)c1,n,n,n,n,n,x,x,x,x
OCCN(Cc1ccccc1)CC(O)COc1ccc(-c2ccccc2)cc1 (centres undefined),13,n,n,n,30,n,n,31,16
O=C(Nc1ccc(F)c(Cl)c1)c1cc(C2CCCN(S(=O)(=O)c3cccc4cccnc34)C2)on1 (centres undefined),12,n,n,n,25,n,n,25,13
COc1ccc(C(=O)NC(=S)NNC(=O)[C@H]2C[C@@H]2c2ccccc2)cc1OC,11,n,n,n,32,n,n,n,n
c1nc(NC[C@@H]2CCCO2)c2cc(-c3ccc4c(c3)OCO4)ccc2n1,n,x,n,n,n,x,x,x,x
O=C(COC(=O)Cc1c[nH]c2ccccc12)Nc1cccc(Br)c1,11,n,n,n,26,n,n,n,8.9
Cc1cccc(-n2c(SCC(=O)NCc3ccc4c(c3)OCO4)nc3ccccc3c2=O)c1,n,n,n,n,n,x,x,x,x
CCOC(=O)[C@H]1[C@H]2COc3ccc(Br)cc3[C@@H]2N2C(=O)c3ccc(C)cc3NC(=O)[C@@]12C,n,n,n,n,n,x,x,x,x
CC(O)(c1ccccc1)c1nc(-c2ccc(F)c(Cl)c2)cs1 (centres undefined),n,n,n,n,n,x,x,x,x
N#Cc1nc(COc2ccccc2F)oc1NCCc1ccccc1,n,n,n,n,22.4,n,n,x,x
N#CCC[C@H]1CC[C@]2(CCCN(C(=O)C3CCCC3)C2)O1,n,x,n,n,n,x,x,x,x
COC(=O)C(Cc1cnc(Cl)s1)(C(=O)OC)c1ccc([N+](=O)[O-])cc1[N+](=O)[O-],n,n,n,n,n,x,x,x,x
O=C(CSc1nnc(-c2cccs2)n1Cc1ccco1)Nc1ccc(Oc2ccccc2)cc1,8.7,x,n,n,21,n,n,28,14
SMILES,ADAM17 inh,FAS TE block,GC-B act,GC-A act,ADAM10 inh,ADAM10 confirm,ADAM17 ctr,ADAM10 counter,ADAM17 confirm
CC(=O)c1cccc(NC(=O)c2ccc3c(c2)CCN3S(=O)(=O)c2ccccc2)c1,n,n,n,n,23.1,n,n,x,x
COc1ccccc1C(CCNS(=O)(=O)c1ccc(C)cc1)c1ccco1 (centres undefined),9.3,n,n,n,21,n,n,27,18
O=C(c1ccc(Cl)cc1)N1CCC(O)(CSc2ccc(Cl)cc2Cl)CC1,9.4,n,n,n,27,n,n,27,11
Cc1ccc(C(=O)Nc2ccccc2C(=O)NCc2ccco2)cc1S(=O)(=O)N1CCCCC1,9.6,n,n,n,25,n,n,35,20
Cc1ccc(NC(=O)CSc2nn(-c3ccccc3)c(=S)s2)cc1S(=O)(=O)N(C)C,9.0,n,n,n,22,n,n,33,19
COC(=O)[C@@]12C[C@@H](CC(=O)NCCCCc3ccccc3)C(=O)N(Cc3ccc4c(c3)OCO4)C1=CCC(C)(C)C2,17,x,n,n,27,n,n,28,15
CCCN(CC1CC1)C(=O)c1ccc(CNC(=O)c2cccc(Br)c2)cc1,n,x,n,n,n,x,x,x,x
Cc1cc(C(=O)OC(C(=O)Nc2cccc(C(F)(F)F)c2)c2ccccc2)c(C)o1 (centres undefined),15.9,n,n,n,30.1,n,n,38.2,24.5
CN(C)S(=O)(=O)c1ccc(NC(=O)c2ccc(Br)o2)cc1,x,n,x,x,x,x,x,x,x
CC(=O)N1CCN(c2cc(-c3ccco3)nc3cc(-c4ccccc4)nn23)CC1,n,x,n,n,n,x,x,x,x
N/C(=N\C(=O)OCc1ccccc1)N(CC#CC1=CCCCC1)CC1CC1,n,x,n,n,n,x,x,x,x
Cc1cccc(C2CC3(CC(C)(C)NC(=S)N3)Oc3cc(O)ccc32)c1 (centres undefined),n,n,n,n,n,x,x,x,x
